Source: PubChem BioAssay
Rows were chosen to be rich in hits. Some 1.2% of all compounds tested hit in one or more screens of this group.
RGS8-Gao reg = modulates binding of RGS8 to human Galphao. P09471. multiplexed bead flow cytometry; actives lie on both sides. response (percent of control binding), % at 10 µM. hit rate 0.34% among 220,000; in the data active = response below about 60% or above about 140%; inactive = in between;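 note: Galphao activated as the GDP aluminium fluoride complex binding bead-coupled RGS8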
Target sequence (P09471 whole entry, looked up): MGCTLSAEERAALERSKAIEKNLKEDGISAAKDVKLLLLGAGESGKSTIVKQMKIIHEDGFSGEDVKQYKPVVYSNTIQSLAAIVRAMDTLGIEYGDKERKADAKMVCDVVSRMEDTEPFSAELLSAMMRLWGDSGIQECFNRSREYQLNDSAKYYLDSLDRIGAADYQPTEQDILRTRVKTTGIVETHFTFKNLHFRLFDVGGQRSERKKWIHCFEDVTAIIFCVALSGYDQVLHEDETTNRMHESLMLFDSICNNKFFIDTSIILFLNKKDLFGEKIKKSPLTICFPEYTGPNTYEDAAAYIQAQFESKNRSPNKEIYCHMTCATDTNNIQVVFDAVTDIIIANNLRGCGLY
RGS16-Gao HTS = modulates binding between human RGS16 and Galphao | AID 1441 | O15492+P09471 | bead-based flow cytometry RGS16-Galphao binding, fluorescence; actives lie on both sides | hit rate 0.38% among 220,000 | binding response (% of control), % at 10 µM;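 note: Galphao activated by GDP with aluminum fluoride before binding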
GSH bead fluor = GSH bead compound fluorescence profile; GSH beads flow cytometry, compound fluorescence 488/530 nm; stronger effect = higher value; fluorescence (KMESF) at 10 µM; hit rate 0.25% among 190,000; in the data active = fluorescence above about 89;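 note: glutathione beads carrying GST-tagged Bcl family fusion proteins plus one bare bead set; values are compound well signal with DMSO vehicle wells as background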
RGS7-Gao reg = human RGS7-Galphao interaction regulation | P09471 | Multiplexed bead flow cytometry, RGS7-Galphao binding; actives lie on both sides | binding response (% of control), % at 10 µM | hit rate 0.35% among 220,000 | AID 1439; in the data active = binding response below about 49% or above about 150%; inconclusive = no clear call, values can overlap the other calls; inactive = in between;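 note: fluorescent Galphao held in activated GDP-AlF4 state binding bead-coupled RGS7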
RGS4-Gao reg = human RGS4-Galphao interaction regulation. P09471. Multiplexed bead flow cytometry, RGS4-Galphao binding; actives lie on both sides. binding response (% of control), % at 10 µM. hit rate 0.33% among 220,000. AID 1415; in the data active = binding response below about 49% or above about 150%; inactive = in between;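 note: fluorescent Galphao activated with aluminum fluoride binding bead-coupled RGS4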
Avidin bead fluor = avidin bead compound fluorescence profile; Avidin beads, compound fluorescence 488/530 nm, flow cytometry; stronger effect = higher value; fluorescence (KMESF) at 10 µM; hit rate 0.38% among 220,000; AID 1775; in the data active = fluorescence above about 47
RGS-Gao = RGS4-Galphao interaction regulator (human); RGS4–Galpha-o binding response, % at 10 µM; multiplexed bead flow cytometry, RGS–Galpha-o binding; hit rate 99% among 1,600; shares compounds with RGS16-Gao HTS;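 note: fluorescently labeled Galpha-o bound to GDP with aluminium fluoride binding biotinylated RGS beads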
Biotin-avidin = biotin-avidin bead binding disruption counter-screen; shares compounds with RGS16-Gao HTS; streptavidin beads, fluorescein-biotin binding, flow cytometry; inhibition, % at 10 µM; 1,700 tested, under 10 active; AID 1783;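 active = inhibition above 50%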;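 note: median green fluorescence of gated singlet beads compared with DMSO control wells; 0% = DMSO wells and 100% = complete loss of bead fluorescence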
RGS8-Gao confirm = RGS8-Galphao interaction regulation, single point confirmation; shares compounds with RGS16-Gao HTS; bead-based flow cytometry RGS8-Galphao binding, fluorescence; actives lie on both sides; binding response (% of control), % at 10 µM; hit rate 3% among 1,700; AID 1836; in the data active = binding response below about 72% or above about 130%; inactive = in between;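 note: Galphao activated as GDP AlF4 complex before binding bead RGS8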
RGS7-Gao confirm = RGS7-Galphao interaction regulation, single point confirmation. bead-based flow cytometry RGS7-Galphao binding; actives lie on both sides. shares compounds with RGS16-Gao HTS. AID 1837. response (percent of control binding), % at 10 µM. hit rate 7.8% among 1,700; in the data active = response below about 75% or above about 130%; inactive = in between;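 note: fluorescent Galphao activated with GDP and aluminum fluoride binding bead-coupled RGS7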
RGS16-Gao single = RGS16-Galphao interaction regulation, single point confirmation; bead-based flow cytometry, RGS16-Galphao binding; actives lie on both sides; hit rate 4% among 1,700; response (% of control binding), % at 10 µM; AID 1838; shares compounds with RGS16-Gao HTS; in the data active = response below about 74% or above about 130%; inactive = in between;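 note: Galphao activated as the GDP aluminium fluoride complex binding bead-coupled RGS16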
RGS4-Gao confirm = confirmation of regulators of human RGS4-Galphao interaction; RGS4-Galphao binding, multiplexed bead flow cytometry; actives lie on both sides; AID 1840; binding response (% of control), % at 10 µM; hit rate 4% among 1,700; shares compounds with RGS16-Gao HTS; in the data active = binding response below about 74% or above about 130%; inactive = in between
RGS19-Gao single = RGS19-Galphao interaction regulation, single point confirmation. shares compounds with RGS16-Gao HTS. bead-based flow cytometry RGS19-Galphao binding; actives lie on both sides. hit rate 5% among 1,700. response (percent of control binding), % at 10 µM; in the data active = response below about 50% or above about 160%; inactive = in between;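 note: 100% = no compound control and 0% = blank background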
Numbers without * were called inactive; ? = inconclusive; . = no result given; [ ] = dose if it differs, or a comment. Unless noted, the rule behind the calls is not given here.

SMILES	RGS8-Gao reg	RGS16-Gao HTS	GSH bead fluor	RGS7-Gao reg	RGS4-Gao reg	Avidin bead fluor	Biotin-avidin	RGS8-Gao confirm	RGS7-Gao confirm	RGS16-Gao single	RGS4-Gao confirm	RGS19-Gao single	others
CC(C(=O)c1ccc(-c2ccccc2)cc1)[n+]1cccc(NC(=O)c2ccccc2)c1 (stereo unspecified)	.	.	.	.	.	.	3	106	111	102	108	84
Clc1ccc(/C(Cc2nc3ccccc3[nH]2)=N\Nc2ccccc2)cc1	101	106	20	99	98	6	.	.	.	.	.	.
O=C(O)c1ccc(Sc2nnc(-c3cccc(Br)c3)o2)c([N+](=O)[O-])c1	103	104	4	101	104	8	.	.	.	.	.	.
O=C1CC(NNc2nc3ccccc3s2)C(=O)N1c1ccccc1 (stereo unspecified)	101	100	28	96	98	24	.	.	.	.	.	.
O=C(CCc1nc2ccccc2c(=O)[nH]1)N1CCN(c2ccc(F)cc2)CC1	101	98	13	99	102	9	.	.	.	.	.	.
O=c1[nH]cnc2c1oc1ccccc12	143*[activator]	297	18	106	117	9	0	103	105	104	106	104	RGS-Gao=117*
CC/C(=N/O)c1cnnc(SC)n1	84	16*	6	97	95	7	0	103	94	106	96	91	RGS-Gao=95*
O=c1c2ccccc2nc(/C=C/c2ccc3c(c2)OCO3)n1CCCO	105	136	12	168*[activator]	109	107*	1	103	102	105	102	105	RGS-Gao=109*
O=C(NC(=O)c1ccccc1O)c1ccc(C(F)(F)F)cc1	100	94	.	?	93	8	.	.	.	.	.	.
Cc1ccc(C(=O)c2cc([N+](=O)[O-])ccc2N2CCOCC2)cc1	85	21*	7	89	92	6	5	101	99	99	99	104	RGS-Gao=92*
CCOC(=O)N=Nc1c(O)n(C)c2ccccc12	97	93	17	186*[activator]	137	121*	1	100	66*	92	72*	102	RGS-Gao=137*
CCOC(=O)NC1(C(F)(F)F)C(=O)NC(C)=C1C(=O)OC (stereo unspecified)	101	107	8	96	101	9	.	.	.	.	.	.
CC1(C)CC(=O)C(C=NCCN2CCN(C(=O)CCl)CC2)=C(O)C1	101	101	.	?	101	3	.	.	.	.	.	.
COC(=O)c1ccccc1NC(=O)CN1C(=O)CSC1=O	.	.	41	.	.	.	1	100	99	100	99	89
COC(=O)C1=C(C)NC2=C(C(=O)CC(C)(C)C2)C1c1ccsc1 (stereo unspecified)	25*	18*	11	25*	28*	6	2	108	113	110	109	101
CCOc1ccc(CCNC(=O)C(C)n2nc(C)n3c(cc4occc43)c2=O)cc1OCC (stereo unspecified)	98	99	14	97	96	8	.	.	.	.	.	.
C=CCN1C(=O)C(O)(CC(=O)c2ccco2)c2cc(Br)ccc21 (stereo unspecified)	111	111	15	?	106	9	.	.	.	.	.	.
Cc1ccc2c(c1)cc(CN(Cc1ccco1)C(=O)COc1ccccc1)c1nnnn12	99	101	53	159*[activator]	126	102*	1	100	98	98	96	101	RGS-Gao=126*
